Source: PubChem BioAssay (National Center for Advancing Translational Sciences (NCATS))
A selection: hits, their analogues and other compounds. The true share with any hit is near 6%.
DRD3 agonist – qHTS of D3 Dopamine Receptor Agonist: qHTS; D(3) dopamine receptor (Homo sapiens), P35462; D3R DiscoveRx beta-arrestin cells, luminescence, 90 min; max activation, %; 410,000 tested, 0.58% active; AID 652048, 2013; in the data active = max activation above about 30%
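Agonist mode: compounds and dopamine controls were applied to plated cells for 90 min at 37 degrees C after an overnight attachment at 1500 cells/well. Luminescent read-out followed 30 - 60 minutes at room temperature with DiscoveRx detection reagent.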
D1 ag – Allosteric Agonists of the Human D1 Dopamine Receptor: qHTS; HEK293 T-REx D1 cells, calcium flux, agonist mode; D(1A) dopamine receptor (Homo sapiens), P21728; activation, % at 2 µM; 360,000 tested, 1% active; in the data active = activation above about 30%
Target sequence (P21728 whole entry, looked up): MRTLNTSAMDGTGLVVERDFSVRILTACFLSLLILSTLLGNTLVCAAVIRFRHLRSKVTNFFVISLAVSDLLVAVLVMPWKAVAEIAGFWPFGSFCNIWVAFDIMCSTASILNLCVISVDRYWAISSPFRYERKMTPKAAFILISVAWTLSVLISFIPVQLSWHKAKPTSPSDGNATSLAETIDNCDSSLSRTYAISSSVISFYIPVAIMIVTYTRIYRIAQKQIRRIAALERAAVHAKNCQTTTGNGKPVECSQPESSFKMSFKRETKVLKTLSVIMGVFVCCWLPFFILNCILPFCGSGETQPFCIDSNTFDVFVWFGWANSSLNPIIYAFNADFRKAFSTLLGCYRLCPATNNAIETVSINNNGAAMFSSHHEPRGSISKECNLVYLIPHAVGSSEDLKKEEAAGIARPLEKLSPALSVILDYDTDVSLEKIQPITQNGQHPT
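Inducible HEK293 T-REx D1 cells, force-coupled to calcium signalling, were plated at 4000 cells/well with tetracycline and held overnight at 30 C. After no-wash calcium dye loading, compound-evoked calcium rise over 180 s flagged agonists.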
D3 antag – qHTS of D3 Dopamine Receptor Antagonist: qHTS. D(3) dopamine receptor (Homo sapiens), P35462. D3R cells, DiscoveRx beta-arrestin luminescence, antagonist mode; stronger effect = lower value. max response, negative = inhibition, %. 360,000 tested, 2.5% active. AID 652054, 2013; in the data active = max response below about -50%; inconclusive = no clear call, values can overlap the other calls
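Cells expressing the human receptor were seeded at 1500 cells/well, incubated overnight at 37 degrees C in 5% CO2, then exposed to library compounds with dopamine controls for 90 minutes at 37 degrees C before luminescent detection.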
D1 antagonist – Antagonist of Human D 1 Dopamine Receptor: qHTS; HEK293 TREx D1 cells, calcium flux, dopamine EC80; stronger effect = lower value; AID 504652, 2011; 360,000 tested, 3.2% active; activity change, negative = inhibition, % at 10 µM; D(1A) dopamine receptor (Homo sapiens), P21728; in the data active = activity change below about -30%
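After overnight tetracycline induction at 30 C, force-coupled D1 HEK293 cells took up a no-wash calcium dye at room temperature. Compounds were added and monitored 180 s, and the response to EC80 dopamine was then recorded.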
D1 potentiator – Potentiators of Human D1 Dopamine Receptor: qHTS; AID 504651, 2011; potentiation, % at 10 µM; D(1A) dopamine receptor (Homo sapiens), P21728; 360,000 tested, 0.036% active; HEK293 TREx D1 cells, calcium flux, dopamine EC20 potentiation; in the data active = potentiation above about 30%
Hits are given with their value; . = inactive; ? = inconclusive; / = no result given.

SMILES	DRD3 agonist	D1 ag	D3 antag	D1 antagonist	D1 potentiator
COc1ccc(C(=O)OCC(=O)N2c3ccccc3CC2C)cc1S(=O)(=O)N1CCOCC1 (stereo not given)	.	/	.	/	/
CCCC(=O)N(c1ccc2oc(C)c(C(C)=O)c2c1)S(=O)(=O)c1ccc(C)c([N+](=O)[O-])c1	.	.	.	.	.
COC(=O)c1ccccc1NS(=O)(=O)c1ccc(NC(C)=O)cc1	.	.	.	.	.
CN(Cc1ccc(C(C)(C)C)cc1)Cc1cccc2ccccc12	.	/	/	/	/
CCC(=O)N1CCc2cc(CNC(=O)c3cccc(N(C)C)c3)ccc21	.	.	/	.	.
O=C1CCCC(O)=C1C(C#Cc1ccccc1)C1=C(O)CCCC1=O	.	.	-61	.	.
Cc1cc2c3nonc3ccc2n1C	.	.	.	-34	.
CC(C)Cc1csc(NC(=O)c2ccc(Cl)cc2)c1C(=O)O	.	.	.	-31.3	.
CC(Oc1ccc(Cl)cc1Cl)C(=O)NNC(=O)C(=O)N1CCCCC1 (stereo not given)	.	.	.	-86	.
O=C(Cn1cnc2ccccc21)N/N=C/c1ccc([N+](=O)[O-])cc1	.	.	.	.	.
CC(C)NC(=O)NC(=O)COC(=O)c1c2c(nc3ccccc13)CCC2	35.5	.	.	.	.
CCN(CC)C(=O)C1=C(C)N(Cc2ccc(F)cc2)C(=O)C(CC(=O)NCc2ccco2)C1 (stereo not given)	.	/	.	/	/
Cc1ccc(S(=O)(=O)NCc2ccc(C(=O)NCCN(Cc3ccccc3)C(C)C)cc2)cc1	.	.	-79	.	.
CCC1=C(c2ccc(C)cc2)S(=O)(=O)N=C1N1CCC(C(=O)NCc2ccc(C)cc2)CC1	.	.	/	-39	.
Cc1ccc(OCCCCCN2CCOCC2)c(Cl)c1	.	/	?	/	/
Cn1nc(C(=O)NCc2ccccc2Cl)c2c1-c1ccccc1SC2	.	.	/	-33	.
O=C(CSc1n[nH]c(-c2ccncc2)n1)c1cccc([N+](=O)[O-])c1	.	.	-69.1	.	.
CC#CC(=O)N1CCC(n2nccc2NC(=O)CCc2ccccc2)CC1	.	/	.	/	/
O=c1cc2oc3cc(O)c(O)cc3c(-c3ccccc3O)c-2cc1O	.	46.4	.	.	.
CCOc1ccc(S(=O)(=O)NCCC(=O)N2CC=C(c3ccccc3)CC2)cc1	.	.	.	.	.
c1ccc(-n2nnnc2-n2ccnc2)cc1	.	.	.	-97	.
CCc1c(C)c(C#N)c2nc3ccccc3n2c1NC	.	.	.	.	.
COc1cc2c(cc1OC)C(COc1ccc(C(C)C)cc1)NCC2 (stereo not given)	.	40.5	.	.	.
COc1ccc(S(=O)(=O)N2CCCCCC2)cc1NC(=O)CN1C(=O)NC(C)(c2ccccc2)C1=O (stereo not given)	.	.	.	-31	.
O=C(c1cccs1)N1CCC(N2CCN(c3ccccc3)CC2)CC1	47	.	?	.	.
SMILES	DRD3 agonist	D1 ag	D3 antag	D1 antagonist	D1 potentiator
COc1cccc(C(c2nnnn2-c2c(C)cccc2C)N2CCN(C/C=C/c3ccccc3)CC2)c1OC (stereo not given)	.	/	-121	/	/
COC(=O)N1C(=O)[C@](c2ccsc2)(C(C)C)N1C(=O)OC	.	.	?	-67.2	.
COc1cc(NC(=O)c2cc([N+](=O)[O-])ccc2NC(=O)CNC2CCCCC2C)cc(OC)c1 (stereo not given)	48.7	.	.	.	.
O=C(CSc1ncc2c(n1)-c1ccccc1N(Cc1ccccc1)S2(=O)=O)Nc1ccccc1	.	.	/	.	.
COc1cc2c(cc1OC)[C@@H](NC(=O)CCC1CCCCC1)[C@H](O)C2	.	/	.	/	/
O=C(Cc1cccs1)N1CCN=C1SCc1ccccc1F	.	.	.	-36	.
Cc1ccc2cc(C#N)c(N3CCCN(C(=O)C4CCCO4)CC3)nc2c1 (stereo not given)	.	.	.	-44	.
Cc1ccc(F)c(S(=O)(=O)NC(=O)C2(C)CCN2C(=O)c2ccccc2)c1 (stereo not given)	.	/	.	/	/
CCN(C(=O)Cn1nc(Cc2ccncc2)c2ccccc2c1=O)c1cccc(Cl)c1	.	.	/	-83	.
Cc1cc(C)cc(-n2ccnc2SCC(=O)Nc2nnc(C)s2)c1	.	.	/	.	.
CSc1cccc(CN2CCCC(CO)(Cc3cccc(Cl)c3)C2)c1 (stereo not given)	.	.	.	.	.
O=C(Nc1ccc2c(c1)OCO2)c1nn(-c2ccccc2)c(=O)c2ccccc12	.	.	.	.	.
CN=C(NC1CCCCC1)c1ccc(Cl)cc1	.	.	.	.	.
O=c1c2cc(Br)ccc2nc(-c2ccc(Cl)cc2)n1O	.	107	.	.	.
Cc1ccccc1-n1ncc(C(C)NC(=O)c2ccccc2)c1C (stereo not given)	.	.	.	.	.
Cc1ccc(N=Cc2cc3c(cc2[N+](=O)[O-])OCO3)cc1[N+](=O)[O-]	.	/	.	/	/
Cc1ccc(C)c(NC(=O)CCN2CCN(C)CC2)c1	.	.	.	.	.
COc1ccccc1N1CCN(C(=O)CSc2nnc(NC(=O)C3CCC3)s2)CC1	.	.	.	.	.
CCCOC(=O)c1c(NC(=O)/C=C/c2cnn(C)c2C)sc(C(=O)OCC)c1C	.	.	.	.	.
Cc1ccc(-c2cc(NC(=O)C(C)Oc3ccccc3F)on2)cc1 (stereo not given)	.	.	/	.	.
COc1ccccc1N1CCN(CC(O)COc2ccc(C)cc2C)CC1 (stereo not given)	.	.	-94	.	.
COc1ccc(/C=C(/NC(=O)c2ccco2)C(=O)Nc2ccc(C(=O)O)cc2)cc1	.	.	.	.	.
COc1cc(OC)c(C2Nc3c(C)cccc3-c3cc(C)nn32)cc1OC (stereo not given)	.	.	/	.	.
Cc1c(C(=O)OCC(=O)N(C)c2ccccc2)oc2ccccc12	.	.	.	.	.
c1ccc(C2CCC(N3CCN(c4ccccc4)CC3)CC2)cc1 (stereo not given)	.	.	-52	.	.
SMILES	DRD3 agonist	D1 ag	D3 antag	D1 antagonist	D1 potentiator
COc1ccc(CNC(=O)COc2cc3c(c4oc(=O)cc(C)c24)CCC(C)(C)O3)cc1OC	.	.	.	-31.3	.
COc1ccc2[nH]c3c(=S)nc[nH]c3c2c1	.	.	-56	.	.
Cc1ccc(S(=O)(=O)n2ccc3cccnc32)cc1	.	.	.	.	.
N#Cc1cc2ccccc2nc1N	.	.	.	.	.
Cn1c(CCN2CCCCC2)nc2cc(NS(=O)(=O)c3ccc(Cl)cc3)ccc21	.	.	-72	.	.
NC(=O)C1(N2CCCCC2)CCN(CC(=O)Nc2cc(Cl)ccc2Cl)CC1	.	.	-88	.	.
CCCCCCn1c(=O)[nH]c2nc3cc(N)ccc3nc2c1=O	.	451	.	.	.
O=c1[nH]c2ccc(NCc3ccc(-c4ccc(F)cc4)o3)cc2[nH]1	.	33	/	.	.
Cc1cc(Nc2cccc(Cl)c2)c2ccccc2n1	.	.	.	-64.6	.
